Screen size: about 71,000 compounds; about 35 (0.05%) were called active. Calls follow the shape of the dose curve; as a rule, active = well fitted curve in the direction sought with a large enough effect; inconclusive = small, poorly fitted or top-dose-only effect, or effect the other way; inactive = flat fitted curve, though single readings scatter. A selection follows.
These compounds were tested against tRNA threonylcarbamoyladenosine biosynthesis protein TsaE (Escherichia coli (strain K12)) (UniProt P0AF67) (assay: qHTS Assay for Inhibitors of YjeE). Settings: purified YjeE enzyme, qHTS inhibition assay.
Description: NIH Molecular Libraries Screening Centers Network [MLSCN]
NIH Chemical Genomics Center [NCGC]
Assay Provider: Eric Brown, McMaster University
YjeE is an essential E.coli protein of unknown function that binds adenosine diphosphate (ADP). A complex of YjeE and BODIPY Texas Red-labeled ADP probe (Invitrogen, catalog number A22359) is incubated with library members. Inhibitors of YjeE-ADP binding are detected by a decrease in the fluorescence polarization (FP) of the fluorophore. Purified YjeE was supplied by Chand Mangat and Eric Brown, McMaster University.
NCGC Assay Protocol Summary:
2 uM probe/10 uM YjeE in columns 1, 2, 5-48. Titration of ADP control (from 40 mM, then 1:2) pin-transferred to top half of column 2. Column 1 and bottom half of column 2 are neutral.
Two and a half uL of reagents were dispensed to 1536-well Greiner black plates. Compounds and controls (20 nL) were transferred via Kalypsys PinTool. The plates were incubated for 15 min at room temperature, and then read on ViewLux (Perkin-Elmer) High-throughput CCD imager using BODIPY polarization filter set and 30 seconds exposure time. During dispense, reagent bottle was kept submerged into 4 deg C water bath and all liquid lines were covered with aluminum foil to minimize probe and protein degradation.
Keywords: NIH Roadmap, MLSCN, MLI, MLSMR, qHTS, NCGC, YjeE

Row | Compound | outcome
1 | CCCCC(CC)CN (stereo not given) | inactive
2 | Cc1ccccc1Nc1nc(N)nc(CN2CCN(c3ccccn3)CC2)n1 | inactive
3 | COc1c(F)c(F)c(-c2csc(N)n2)c(F)c1F | inactive
4 | COC(=O)[C@H]1C[C@@H]1[C@H](NC(=O)Oc1ccc(F)cc1)c1ccccc1 | inactive
5 | COC(=O)C(C)C1Sc2ccccc2NC1=O (stereo not given) | inactive
6 | CC(C)(CNCC(O)c1ccccc1)N1CCOCC1 (stereo not given) | inactive
7 | Cc1cnc(CNc2ncncc2-c2ccccc2Cl)cn1 | inactive
8 | COc1ccc(C2C3=C(OC(C)=O)c4ccccc4C3=Nc3c2c(=O)n(C)c(=O)n3C)cc1 (stereo not given) | inactive
9 | Cn1c(-c2ccc(C(=O)c3ccccc3)s2)nc2ccccc21 | inactive
10 | COc1ccccc1-c1nc(C(F)(F)F)c(OC)o1 | inactive
11 | Nc1nc(N)c2[nH]c(CNc3ccc(C(=O)O)cc3)nc2n1 | inactive
12 | CCCc1nc2ccccc2c(=O)n1/N=C/c1ccc(O)c(O)c1 | inactive
13 | CC(C)[C@@H](CC(=O)N[C@@H]1CCNC[C@H]1C(=O)N[C@H](CC(=O)N[C@@H](CCC(=O)O)CC(=O)O)Cc1ccccc1)NC(=O)C[C@H](CO)NC(=O)[C@@H]1CNCC[C@H]1N | inactive
14 | COc1ccc2nc(NC3=NCN(CC4CCCO4)CN3)nc(C)c2c1 (stereo not given) | inactive
15 | Cc1cc(OCC(=O)O)c(Cl)cc1Cl | inactive
16 | Cc1cc(NC(=O)COC(=O)c2ccc(F)c(S(=O)(=O)N3CCOCC3)c2)no1 | inactive
17 | COc1ccc(C(=O)CSc2nccc(=O)[nH]2)cc1 | inactive
18 | CCOC(=O)c1ccc(NC(=O)CS(=O)(=O)c2cn(CC)c3ccccc23)cc1 | inactive
19 | Cc1cc(=O)[nH]c(SCC(N)=O)c1C#N | inactive
20 | CSCCC(NC(=O)c1ccc(=O)n(C)n1)c1nc2ccccc2[nH]1 (stereo not given) | inactive
21 | O=C(NCc1ccc(Cl)cc1)c1cc2c(nc3sccn32)s1 | inactive
22 | CC(C)(C)NCC[C@@H](O)c1cc(C(F)(F)F)nc2c(C(F)(F)F)cccc12 | inactive

Row | Compound | outcome
23 | COc1nc(Oc2ccc(=O)n(C)n2)nc(N(C)C)n1 | inactive
24 | CCCCNC(=O)CSc1nccn1Cc1ccccc1 | inactive
25 | C1CCC2OC2C1 (stereo not given) | inactive
26 | O=c1c(-c2cc(F)cc(F)c2)nc2cnc(Oc3ccccc3)nc2n1C[C@H]1CCCO1 | inactive
27 | CCOC(=O)c1ccc(NC(=O)CSc2nnc(COc3ccccc3OC)n2C)cc1 | inactive
28 | C[C@]1(C(=O)NCCc2c[nH]c3ccccc23)C=C[C@@H](Cc2ccccc2)N1C(=O)c1ccccc1 | inactive
29 | N#Cc1ccc(C(c2nnnn2CCc2ccccc2)N2CCCCCC2)cc1 (stereo not given) | inactive
30 | COc1ccc(N2C(=O)C3CCCN3C2c2cccs2)cc1 (stereo not given) | inactive
31 | COc1ccc(C)cc1S(=O)(=O)NC1CCCCC1 | inactive
32 | O=C1c2oc3ccccc3c(=O)c2C(c2cccc(O)c2)N1c1ccccn1 (stereo not given) | inactive
33 | CC(=O)CC(C)C | inactive
34 | COC(=O)N1CCC2(CCCN(Cc3ccccc3OC)C2)CC1 | inactive
35 | COc1ccc(OC)c(Nc2nc(-c3ccc(O)c(O)c3)cs2)c1 | inactive
36 | FC(F)(F)c1ccccc1-c1cc(NCc2ccccc2)ncn1 | inactive
37 | CN1[C@@H]2CC[C@H]1CC(NC(=O)c1nn(C)c3ccccc13)C2 (stereo not given in full) | inactive
38 | C[C@]12CC[C@@H]3C(=CCc4cc(O)ccc43)[C@@H]1CCC2=O | inactive
39 | Cc1cc(=O)n(C)c(=O)n1CCCNc1ccccc1 | inactive
40 | CC(C)c1ccc2c([Si](C)(C)C)c3c(nc2c1)-c1cccc(=O)n1C3 | inactive
41 | COc1ccc(N2C(=O)CCC(C(=O)N(C)C3CCCCC3)C2c2ccc(OC)c(OC)c2)cc1 (stereo not given) | inactive
42 | C[N+](C)(CCCCCC[N+](C)(C)CCCN1C(=O)c2cccc3cccc(c23)C1=O)CCCN1C(=O)c2cccc3cccc(c23)C1=O | inactive
43 | COc1ccc(Cl)cc1S(=O)(=O)N1CCN(CC(=O)C(C)(C)C)CC1 | inactive
44 | CN1CCN(S(=O)(=O)c2ccc3[nH]cc(C(=O)O)c(=O)c3c2)CC1 | inactive

Row | Compound | outcome
45 | Cc1ccc(C)c(N2CCN(C(=O)CCc3nc4ccccc4[nH]3)CC2)c1 | inactive
46 | O=Cc1c(Cl)cccc1Cl | inactive
47 | COc1cccc(N(CC(=O)Nc2cccc(N(C)S(C)(=O)=O)c2)S(C)(=O)=O)c1 | inactive
48 | COc1ccccc1NC1=NC2(CCCC2)N=C(N)N1 | inactive
49 | CCOc1ccc2[nH]c(=O)c(C(c3nnnn3CCOC)N3CCOCC3)cc2c1 (stereo not given) | inactive
50 | COC(=O)C1(C)C=CC2(CCCCC2)N1C(C)=O (stereo not given) | inactive
51 | CC/C=C/C/C=C/C/C=C/CCCCCCCC(=O)OCC | inactive
52 | O=C(OC(C(=O)NC1CCCC1)c1ccc(F)cc1)c1ccno1 (stereo not given) | inactive
53 | O=c1cnc2cnc(Nc3ccccc3)nc2n1Cc1ccc(F)cc1 | inactive
54 | COCCn1c(SCC(=O)Nc2cc(Cl)ccc2OC)nc2c(c1=O)SC(C)C2 (stereo not given) | inactive
55 | C=C(C)c1cccc(C(C)(C)NC(=O)N2CCN(c3ncccn3)CC2)c1 | inactive
56 | O=C(Cl)c1ccccc1[N+](=O)[O-] | inactive
57 | CCOC(=O)CN(C(=O)CN1CCOCC1)c1ccc(Br)cc1 | inactive
58 | CC(C)NC(=O)N1CC[C@@]2(CCCN(C(=O)c3ccco3)C2)C1 | inactive
59 | S=c1[nH]nc(SCc2ccccc2Cl)c2[nH]cnc12 | inactive
60 | CSc1cccc(NC(=O)CSc2ccccc2)c1 | inactive
61 | Cc1ccc2oc(=O)c3cnn(CC(=O)N4CCN(c5ccccn5)CC4)c3c2c1 | inactive
62 | O=C(CNS(=O)(=O)c1cccc(C(F)(F)F)c1)Nc1ccccc1F | inactive
63 | COC(=O)[C@@]1(Cc2ccccc2)[C@H]2c3cc(C(=O)N4CCCC4)n(Cc4ccc(C)o4)c3C[C@H]2CN1C(=O)c1ccccc1 | inactive
64 | COc1ncc2nc(-c3ccc(Cl)cc3)c(=O)n(C)c2n1 | inactive
65 | CC(c1ccco1)N(C(=O)c1ccc(S(=O)(=O)N2CCCCC2)cc1)c1ccccn1 (stereo not given) | inactive
66 | CC(C)NS(=O)(=O)c1ccc(OCC(=O)Nc2ccc3c(c2)OCCO3)cc1 | inactive

Row | Compound | outcome
67 | Cc1ccc(-n2c(SCC(=O)Nc3ccc4c(c3)OCO4)nnc2-c2ccoc2C)cc1 | inactive
68 | CCOC(=O)NC(C(F)(F)F)(C(F)(F)F)P(=O)(c1ccccc1)c1ccccc1 | inactive
69 | CCCC(=O)N1c2ccc(-c3csc(N)n3)cc2CC1C (stereo not given) | inactive
70 | Cc1ccc(O)c(NC(=O)COc2cc(C)ccc2C)c1 | inactive
71 | COc1ccc(-c2nc3cnc(N(C)C)nc3n(Cc3cccs3)c2=O)cc1 | inactive
72 | O=C(Cl)c1ccc([N+](=O)[O-])cc1 | inactive
73 | Cc1cc(C)cc(N)c1 | inactive
74 | CCOC(=O)N1CCN(C(=O)C2CC(c3ccc(F)cc3)=NO2)CC1 (stereo not given) | inactive
75 | Cc1ccc2c(c1)N(CC(=O)N1CCCc3ccccc31)C(=O)C(C)O2 (stereo not given) | inactive
76 | CCOc1cccc(/C(O)=C2/C(=O)C(=O)N(CCOC)C2c2ccncc2)c1 (stereo not given) | inactive
77 | CC1CC(C)CN(CC(=O)Nc2ccc(S(N)(=O)=O)cc2)C1 (stereo not given) | inactive
78 | CN(c1ccc(C(=O)N2CCc3ccccc3C2)cc1)S(C)(=O)=O | inactive
79 | COc1ccccc1N1CCN(C(=O)c2cc3c(-c4ccc(Cl)cc4)nn(C)c3s2)CC1 | inactive
80 | Cn1c(CC(=O)Nc2ccccc2)nnc1SCC(=O)c1ccccc1 | inactive
81 | Cc1nnc(NC2=NCCCCC2)o1 | inactive
82 | Cn1cc(-c2nc3cnc(N4CCNCC4)nc3n(CCc3ccccc3)c2=O)c2ccccc21 | inactive
83 | COc1cccc(Nc2ncc3ncc(=O)n(C4CC4)c3n2)c1 | inactive
84 | CNC(=O)C1(C)C=CC2(CCCCC2)N1C(C)=O (stereo not given) | inactive
85 | COc1ccccc1CNc1ncnc2ccc(-c3ccc4c(c3)OCO4)cc12 | inactive
86 | COC(=O)[C@@]1(Cc2ccc(OC)cc2)[C@H]2c3cc(C(=O)N4CCCC4)n(Cc4ccc(OC(F)(F)F)cc4)c3C[C@H]2CN1C(=O)c1ccccc1 | inactive
87 | O=C(O)c1cccc(S(=O)(=O)NCCO)c1 | inactive
88 | COc1ccc(N)c(C)c1 | inactive

Row | Compound | outcome
89 | O=C(Cn1ccc(=O)[nH]c1=O)Nc1ccc(C(=O)O)c(O)c1 | inactive
90 | COc1ccc(CC(=O)Nc2c3c(nn2-c2cccc(Cl)c2)CS(=O)C3)cc1 (stereo not given) | inactive
91 | COCCCN1C(=O)C(=O)/C(=C(/O)c2ccc3c(c2)CC(C)O3)C1c1cccnc1 (stereo not given) | inactive
92 | Cn1cc(-c2nc3cncnc3n(-c3ccccc3)c2=O)c2ccccc21 | inactive
93 | Cc1cc(Cl)c(S(=O)(=O)NCCC(=O)O)cc1OCC(N)=O | inactive
94 | Cc1ccnc(SCCn2c(Br)nc3c2c(=O)[nH]c(=O)n3C)n1 | inactive
95 | CC(=NCc1ccc2c(c1)OCO2)C1=C(O)c2ccccc2C1=O | inactive
96 | Cc1ccc2c(c1)sc1ncc(NC(=O)c3ccccc3)c(=O)n12 | inactive
97 | CCCCOc1ccc(Cl)cc1CSc1nncn1N | inactive
98 | CCN(Cc1cc2cc(C)ccc2[nH]c1=O)S(=O)(=O)c1ccccc1 | inactive
99 | CSCC[C@H](NC(=O)NCCc1ccc(F)cc1)C(=O)O | inactive
100 | O=C(Cn1cc2c(n1)CCCCC2)NCCN1CCOCC1 | inactive
101 | CC(=O)Nc1ccc(NC(=O)CN2CCCC(C)C2)c(Cl)c1 (stereo not given) | inactive
102 | COCCn1c(=O)c(-c2cccc(F)c2)nc2cncnc21 | inactive
103 | Oc1cc2c(cc1O)CN(C(=S)NCCc1ccc(Cl)cc1)CCC2 | inactive
104 | CN=C(NC#N)NCCSCc1nc[nH]c1C | inactive
105 | COC(=O)c1nc(NC(=O)c2ccc(Cl)cc2)n[nH]1 | inactive
106 | NC(=O)CCCC1=NS(=O)(=O)c2ccccc2N1 | inactive
107 | COC(=O)c1c(NC(=O)CSc2nncs2)sc2c1CCCCC2 | inactive
108 | CC(=O)N(CC1CCCO1)C1(C(=O)NC2CCCC2)CCCCC1 (stereo not given) | inactive
109 | COc1ccc2[nH]cc(CCNc3nc(-c4cccc(NS(C)(=O)=O)c4)nc4ccccc34)c2c1 | inactive
110 | CCCCCN(C(=O)NC(=O)Nc1ccccc1OC)S(C)(=O)=O | inactive
